Assay results as given in ChEMBL document CHEMBL3988442, “University of Dundee, Small-Polar-MMV Screening Library” (2021).

What was measured:
[1] = molecular target: T1, Aspartate--tRNA(Asp/Asn) ligase (Mycobacterium tuberculosis (strain ATCC 25618 / H37Rv)) (UniProt P9WFW3); assay: Assay for Asp RNA synthetase-1 from Mycobacterium tuberculosis; format: functional; parameters: scale not given: direction of the effect not stated beside the values; conditions: 30 µM; note: in the data most compounds retested in dose-response had high values
T1 sequence (whole entry): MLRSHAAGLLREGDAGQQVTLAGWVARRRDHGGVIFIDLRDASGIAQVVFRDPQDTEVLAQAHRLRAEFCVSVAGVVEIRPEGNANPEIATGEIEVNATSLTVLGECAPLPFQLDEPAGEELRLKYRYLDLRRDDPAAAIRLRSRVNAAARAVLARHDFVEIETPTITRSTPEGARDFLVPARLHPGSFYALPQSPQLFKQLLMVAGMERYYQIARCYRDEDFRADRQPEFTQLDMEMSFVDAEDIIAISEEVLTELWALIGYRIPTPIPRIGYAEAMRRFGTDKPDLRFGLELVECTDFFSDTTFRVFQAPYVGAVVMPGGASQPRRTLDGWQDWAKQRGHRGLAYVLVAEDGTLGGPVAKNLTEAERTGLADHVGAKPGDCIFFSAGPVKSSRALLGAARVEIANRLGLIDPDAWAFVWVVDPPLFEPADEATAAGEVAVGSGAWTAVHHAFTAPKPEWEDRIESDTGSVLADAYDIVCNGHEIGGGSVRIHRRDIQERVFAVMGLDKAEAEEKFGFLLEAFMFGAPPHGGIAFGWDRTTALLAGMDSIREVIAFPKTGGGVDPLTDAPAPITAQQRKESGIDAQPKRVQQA

[2] = molecular target: Shiga toxin 2 (Escherichia coli O157:H7) (UniProt P09385+P09386); assay: E. coli 0.157:H7 Shiga Toxin SOP - stx2 screening assay; format: functional; parameters: scale not given: direction of the effect not stated beside the values; conditions: 30 µM

SMILES: Cn1c(Cn2ccnc2)nnc1C1CCN(Cc2cccnc2N)CC1
- Percent Effect [1]: -2.34%
- Percent Effect [2]: -12.5%

SMILES: CC(NC(=O)N(C)Cc1ccsc1)c1ccc2c(c1)OCO2 (configuration not stated)
- Percent Effect [1]: 1.79%
- Percent Effect [2]: 28.8%

SMILES: Cc1cc(CNC(=O)N2CCN(c3ccccc3)CC2)no1
- Percent Effect [1]: 1.31%
- Percent Effect [2]: -2.24%

SMILES: Cc1nc(CNCc2c(C)nn(C)c2N2CCOCC2)cs1
- Percent Effect [1]: -5.61%
- Percent Effect [2]: 23.3%

SMILES: O=C(CN(C1=NCCCC1)c1ccccc1)c1ccccc1
- Percent Effect [1]: 2.67%
- Percent Effect [2]: -26.2%

SMILES: CC(C)CNC(=O)c1ccc2nnc(C3CCN(S(C)(=O)=O)C3)n2c1 (configuration not stated)
- Percent Effect [1]: 3.22%
- Percent Effect [2]: 3.22%

SMILES: CCC(C)NC(=O)N1CCCn2cnc(CO)c2C1 (configuration not stated)
- Percent Effect [1]: -2.9%
- Percent Effect [2]: -0.62%

SMILES: COC(=O)c1ccc(N2CCN(CCC(=O)NC(N)=O)C(C)C2)cc1 (configuration not stated)
- Percent Effect [1]: 3.04%
- Percent Effect [2]: 25.6%

SMILES: O=C(CN1CCCCC1Cn1cccn1)NC1CCN(C2CC2)CC1 (configuration not stated)
- Percent Effect [1]: 1.64%
- Percent Effect [2]: 4.12%

SMILES: Fc1cnc(N2CCn3cc(CNc4ccccn4)nc3C2)nc1
- Percent Effect [1]: 1.02%
- Percent Effect [2]: -67.4%

SMILES: O=C(CCc1ccc(Br)cc1F)NS(=O)(=O)c1ccc2c(c1)OCCO2
- Percent Effect [1]: 7.79%
- Percent Effect [2]: 13.8%

SMILES: Cc1nn(C)c(Cl)c1CNCc1cccnc1N1CCOCC1
- Percent Effect [1]: -7.19%
- Percent Effect [2]: 4.19%

SMILES: O=C1CCc2cc(-c3csc(CCN4CCCC4=O)n3)ccc2N1
- Percent Effect [1]: -0.577%
- Percent Effect [2]: -10.4%

SMILES: Cc1cccc(CNC(=O)CNc2cc(CO)ccc2Cl)c1
- Percent Effect [1]: 5.12%
- Percent Effect [2]: 0.559%

SMILES: Cc1nc(C)n(CC2CCCN(c3ncnc4[nH]ccc34)C2)n1 (configuration not stated)
- Percent Effect [1]: -1.82%
- Percent Effect [2]: 2.99%

SMILES: Cc1ccccc1C1(CNc2nnc(C)c(C)c2C#N)CCOCC1
- Percent Effect [1]: 2.96%
- Percent Effect [2]: 18.2%

SMILES: Cc1cccc(CN2C[C@@H]3CN(C(=O)NC(C)C)C[C@@H]3C2=O)c1
- Percent Effect [1]: 0.565%
- Percent Effect [2]: -52.1%

SMILES: Cc1nn(C)c(Cl)c1C1CCCN1C(=O)c1ccc2nncn2c1 (configuration not stated)
- Percent Effect [1]: -1.25%
- Percent Effect [2]: 2.44%

SMILES: Cc1ccc(NC(=O)NCCCc2n[nH]c(N)c2C#N)cc1
- Percent Effect [1]: 1.26%
- Percent Effect [2]: -18.4%

SMILES: Cc1ccc(C(CNC(=O)NCc2cc[nH]n2)N2CCOCC2)o1 (configuration not stated)
- Percent Effect [1]: 0.256%
- Percent Effect [2]: -34.1%

SMILES: COCCN(Cc1ccc(F)cc1Cl)C(=O)c1ccc(=O)[nH]n1
- Percent Effect [1]: -1.92%
- Percent Effect [2]: 2.84%

SMILES: CC(=O)Nc1nc(C(=O)N2CCCC(n3nc(C)cc3C)C2)cs1 (configuration not stated)
- Percent Effect [1]: -0.815%
- Percent Effect [2]: 10.8%

SMILES: COc1ccc(CN2CCc3ncnc(C4CCOC4)c3CC2)cc1 (configuration not stated)
- Percent Effect [1]: -0.146%
- Percent Effect [2]: -53.7%

SMILES: O=c1c(-c2ccnc(NC3CCOCC3)n2)cnc2sc(Cl)cn12
- Percent Effect [1]: -3.81%
- Percent Effect [2]: -50%

SMILES: O=C(CCc1cc2n(n1)CCCN(C(=O)c1ccccn1)C2)NC1CC1
- Percent Effect [1]: -1.14%
- Percent Effect [2]: 9.76%

SMILES: COc1ccc(F)cc1C(C)NC(=O)c1nnc(C)s1 (configuration not stated)
- Percent Effect [1]: 1.79%
- Percent Effect [2]: -5.21%

SMILES: Cc1nc(C)c(C(=O)N2CCCC2c2nnc3n2CCCCC3)s1 (configuration not stated)
- Percent Effect [1]: -7.53%
- Percent Effect [2]: -17.2%

SMILES: Nc1cc2c(nn1)CCN(C(=O)c1cccc3c1OCCO3)C2
- Percent Effect [1]: 3.34%
- Percent Effect [2]: -28.6%

SMILES: CC(C)(O)CN1CCN(C(=O)c2sccc2C2CC2)CC1
- Percent Effect [1]: 0.16%
- Percent Effect [2]: 10.1%

SMILES: Cc1cnn(CC2CN(c3ncnc4ccsc34)CCO2)c1 (configuration not stated)
- Percent Effect [1]: -1.51%
- Percent Effect [2]: -0.262%

SMILES: CN1C(=O)C(c2cccnc2)CC12CCN(C(=O)c1cccn1C)CC2 (configuration not stated)
- Percent Effect [1]: 0.99%
- Percent Effect [2]: -12.3%

SMILES: CCN1CC(C(=O)NCc2ccnc(-n3ccnc3C)c2)CC1=O (configuration not stated)
- Percent Effect [1]: -3.16%
- Percent Effect [2]: -11.9%

SMILES: CN1CCOC(CN(C(=O)Cc2ccccc2F)c2nccs2)C1 (configuration not stated)
- Percent Effect [1]: -1.89%
- Percent Effect [2]: -16%

SMILES: O=C(Nc1ccccc1F)N(CCO)Cc1ccsc1
- Percent Effect [1]: -3.39%
- Percent Effect [2]: 20.3%

SMILES: CC(C)(C)n1cc(C(=O)N2CCCN(Cc3cccs3)CC2)cn1
- Percent Effect [1]: -0.0333%
- Percent Effect [2]: 35.3%

SMILES: Cc1nnc(N2C[C@@H](OCCCn3cccn3)[C@H]3OCCC[C@H]32)s1
- Percent Effect [1]: -3.42%
- Percent Effect [2]: -13.8%

SMILES: O=C(NC1CCCC1)NC1CCC(C(=O)N2CCSCC2)CC1 (configuration not stated)
- Percent Effect [1]: 1.78%
- Percent Effect [2]: -37.4%

SMILES: CN(C)S(=O)(=O)N1CCC(Oc2cnccn2)CC1
- Percent Effect [1]: -9.05%
- Percent Effect [2]: -9.23%

SMILES: O=C(Cc1cccs1)N1CC[C@H]2[C@@H]1CCC(=O)N2c1cccnc1
- Percent Effect [1]: -1.62%
- Percent Effect [2]: -9.24%

SMILES: Cc1cc(CC(=O)NCc2ccnc(OCC(F)(F)F)c2)no1
- Percent Effect [1]: -6.06%
- Percent Effect [2]: 21%

SMILES: COc1cccc2c1OCC(NC(=O)NC1CCN(C3CC3)CC1)C2 (configuration not stated)
- Percent Effect [1]: -3.21%
- Percent Effect [2]: 3.63%

SMILES: CCc1noc(C(C)N2CCN(Cc3nnc(C4CC4)o3)CC2)n1 (configuration not stated)
- Percent Effect [1]: -4.98%
- Percent Effect [2]: 10.9%

SMILES: O=C(NCc1ccco1)C1CCCN1Cc1nc(-c2ccco2)no1 (configuration not stated)
- Percent Effect [1]: 3.58%
- Percent Effect [2]: 23.3%

SMILES: CC(C)c1ccc(O)c(C(=O)N2CCN(Cc3cscn3)CC2)c1
- Percent Effect [1]: -0.175%
- Percent Effect [2]: -7.95%

SMILES: CC(C)(C)c1cnc(CN2CCC[C@H]2CO)o1
- Percent Effect [1]: -4.22%
- Percent Effect [2]: -5.47%

SMILES: Cc1csc([C@@H]2C[C@@H]3CCN(C(=O)c4ccnnc4)C[C@H]3O2)n1
- Percent Effect [1]: -2.11%
- Percent Effect [2]: -6.67%
